Measured values: the supplement of paper PMC10849652
Targets with a hit are over-represented here; the source holds about 7,900 in all. About 0.6% of all pairs of compound and target were hits.

Experiments:
Test in all cases: log2 fold change, soluble protein after heating vs DMSO (PISA); higher = thermal stabilisation; K562 cells, 10 uM, 30 min; active = over 0.2 and 3.5 SD of the protein, either way, in both replicates (recomputed)
[1] = compound: C1=CC=C(C=C1)[C@H](COC2=CC3=C(C=C2)NC(=O)N3)NC(=O)C4=CC=CN(C4=O)CC5=CC(=C(C=C5)F)F
Method in brief: (§1)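 K562 cells at 2×10^6 cells/mL were treated with 10 μM compound for 30 min. Aliquots were heated for 3 min across 48°C-58°C, pooled, and extracted in PBS with 0.5% NP-40 at 4°C; soluble protein was the supernatant after 21,000xg for 90 min. Soluble protein was quantified by TMTpro 16plex LC-MS/MS with channel sums equalised, and reported as log2 fold change in thermal stability against DMSO controls, with values from duplicates.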

[2] = compound: CC1=C(SC2=C1C(=N[C@H](C3=NN=C(N32)C)CC(=O)N)C4=CC=C(C=C4)Cl)C
Method in brief: as §1

[3] = compound: CC1=C2C(=CC=C1)N=C(N(C2=O)C3=CC=CC=C3C)CN4C=NC5=C(N=CN=C54)N
Method in brief: as §1

[4] = compound: Cc1sc2c(c1C)C(c1ccc(Cl)cc1)=N[C@@H](CC(=O)OC(C)(C)C)c1nnc(C)n1-2
Method in brief: as §1

[5] = compound: c1ccc([C@@H]2C[C@H]2NC2CCNCC2)cc1
Method in brief: as §1

Measured: log2 fold change

NFATC2IP (UniProt Q8NCF5)
Sequence of UniProt Q8NCF5 (Q8NCF5 whole entry, looked up): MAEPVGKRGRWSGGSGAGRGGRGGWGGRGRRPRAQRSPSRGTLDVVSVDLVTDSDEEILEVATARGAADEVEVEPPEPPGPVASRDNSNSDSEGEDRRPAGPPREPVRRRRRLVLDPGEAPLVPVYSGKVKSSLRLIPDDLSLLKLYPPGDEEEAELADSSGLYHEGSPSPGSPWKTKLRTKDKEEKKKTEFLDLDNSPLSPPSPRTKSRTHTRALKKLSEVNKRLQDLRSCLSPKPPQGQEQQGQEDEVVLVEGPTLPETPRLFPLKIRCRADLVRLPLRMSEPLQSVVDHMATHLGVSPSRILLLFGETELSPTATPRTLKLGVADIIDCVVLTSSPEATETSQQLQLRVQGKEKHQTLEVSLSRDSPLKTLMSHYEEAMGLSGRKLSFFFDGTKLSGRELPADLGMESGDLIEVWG
inactive: [1] -0.051 | [2] 0.18 | [3] 0.039 | [4] -0.088 | [5] 0.156

NOP58 (UniProt Q9Y2X3)
inactive: [1] 0.039 | [2] -0.151 | [3] -0.063 | [4] 0.068 | [5] 0.031

MTHFD1 (UniProt P11586)
Sequence of UniProt P11586 (P11586 whole entry, looked up): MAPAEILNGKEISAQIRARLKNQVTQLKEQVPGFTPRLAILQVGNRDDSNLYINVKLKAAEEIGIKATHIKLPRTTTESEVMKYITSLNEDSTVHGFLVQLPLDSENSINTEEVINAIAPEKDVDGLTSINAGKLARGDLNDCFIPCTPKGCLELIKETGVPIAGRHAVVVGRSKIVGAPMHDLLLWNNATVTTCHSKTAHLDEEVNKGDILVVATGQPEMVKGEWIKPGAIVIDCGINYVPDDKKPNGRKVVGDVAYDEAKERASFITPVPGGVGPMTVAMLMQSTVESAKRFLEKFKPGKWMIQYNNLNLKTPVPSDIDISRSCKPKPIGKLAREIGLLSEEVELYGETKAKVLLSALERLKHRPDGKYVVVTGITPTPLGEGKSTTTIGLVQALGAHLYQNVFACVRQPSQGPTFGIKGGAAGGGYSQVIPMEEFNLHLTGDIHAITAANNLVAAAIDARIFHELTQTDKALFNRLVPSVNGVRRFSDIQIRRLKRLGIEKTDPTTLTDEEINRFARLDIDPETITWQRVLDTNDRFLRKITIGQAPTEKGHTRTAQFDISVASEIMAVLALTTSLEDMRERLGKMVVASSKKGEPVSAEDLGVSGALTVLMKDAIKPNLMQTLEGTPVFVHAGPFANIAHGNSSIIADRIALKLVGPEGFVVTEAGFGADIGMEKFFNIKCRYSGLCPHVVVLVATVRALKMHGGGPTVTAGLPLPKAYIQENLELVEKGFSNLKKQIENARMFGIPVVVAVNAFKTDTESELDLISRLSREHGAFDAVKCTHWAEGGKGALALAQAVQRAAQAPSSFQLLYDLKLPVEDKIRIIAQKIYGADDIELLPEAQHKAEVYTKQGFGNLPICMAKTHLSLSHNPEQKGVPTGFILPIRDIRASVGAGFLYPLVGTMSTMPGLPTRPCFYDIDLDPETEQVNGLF
inactive: [1] -0.059 | [2] 0.024 | [3] 0.018 | [4] -0.013 | [5] -0.019

NBN (UniProt O60934)
inactive: [1] 0.002 | [2] 0.032 | [3] 0.036 | [4] -0.004 | [5] -0.001

NSDHL (UniProt Q15738)
inactive: [1] 0.029 | [2] 0.047 | [3] 0.019 | [4] 0 | [5] -0.034

NDFIP1 (UniProt Q9BT67)
Sequence of UniProt Q9BT67 (Q9BT67 whole entry, looked up): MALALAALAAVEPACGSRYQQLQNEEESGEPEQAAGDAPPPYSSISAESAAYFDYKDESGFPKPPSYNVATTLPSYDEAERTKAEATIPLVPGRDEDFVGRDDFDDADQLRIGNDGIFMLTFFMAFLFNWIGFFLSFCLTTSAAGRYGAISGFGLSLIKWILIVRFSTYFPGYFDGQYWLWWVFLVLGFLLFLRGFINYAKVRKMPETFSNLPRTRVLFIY
inactive: [1] 0.035 | [2] -0.162 | [3] -0.076 | [4] -0.111 | [5] 0.052

NELFA (UniProt Q9H3P2)
inactive: [1] -0.016 | [2] 0.213 | [3] 0.056 | [4] -0.07 | [5] 0.035

NUP205 (UniProt Q92621)
inactive: [1] -0.004 | [2] 0.035 | [3] 0.08 | [4] -0.043 | [5] 0.008

MOB3B (UniProt Q86TA1)
Sequence of UniProt Q86TA1 (Q86TA1 whole entry, looked up): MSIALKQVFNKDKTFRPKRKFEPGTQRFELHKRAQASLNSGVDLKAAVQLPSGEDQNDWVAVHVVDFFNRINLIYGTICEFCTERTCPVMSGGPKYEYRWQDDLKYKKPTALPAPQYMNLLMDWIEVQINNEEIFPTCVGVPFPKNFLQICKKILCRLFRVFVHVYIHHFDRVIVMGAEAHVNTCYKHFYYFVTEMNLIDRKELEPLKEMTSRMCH
inactive: [1] 0 | [2] 0.029 | [3] 0.178 | [4] 0.041 | [5] -0.088

MSH3 (UniProt P20585)
inactive: [1] 0.008 | [2] 0.085 | [3] 0.052 | [4] -0.028 | [5] -0.087

OSBP (UniProt P22059)
Sequence of UniProt P22059 (P22059 whole entry, looked up): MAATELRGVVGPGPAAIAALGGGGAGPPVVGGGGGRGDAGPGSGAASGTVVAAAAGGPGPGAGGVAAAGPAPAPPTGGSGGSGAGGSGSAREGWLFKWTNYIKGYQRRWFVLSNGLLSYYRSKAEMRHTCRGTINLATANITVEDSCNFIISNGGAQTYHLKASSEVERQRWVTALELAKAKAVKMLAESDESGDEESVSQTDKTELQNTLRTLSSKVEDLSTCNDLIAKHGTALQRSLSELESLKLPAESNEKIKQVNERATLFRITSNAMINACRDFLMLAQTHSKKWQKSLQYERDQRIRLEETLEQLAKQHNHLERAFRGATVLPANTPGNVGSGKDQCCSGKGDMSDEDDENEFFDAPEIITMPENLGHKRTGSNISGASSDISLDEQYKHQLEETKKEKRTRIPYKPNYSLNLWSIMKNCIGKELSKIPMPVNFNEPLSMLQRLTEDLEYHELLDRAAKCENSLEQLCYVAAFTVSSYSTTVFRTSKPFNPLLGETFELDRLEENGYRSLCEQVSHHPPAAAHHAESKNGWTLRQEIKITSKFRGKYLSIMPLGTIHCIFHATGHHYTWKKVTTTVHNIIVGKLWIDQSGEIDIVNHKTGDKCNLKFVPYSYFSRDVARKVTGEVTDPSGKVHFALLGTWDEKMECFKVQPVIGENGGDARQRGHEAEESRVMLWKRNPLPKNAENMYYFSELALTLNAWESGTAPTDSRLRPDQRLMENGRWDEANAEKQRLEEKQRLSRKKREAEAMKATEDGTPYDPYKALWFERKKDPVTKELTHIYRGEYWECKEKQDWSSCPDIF
inactive: [1] 0.015 | [2] 0.084 | [3] 0.076 | [4] -0.002 | [5] 0.031

MRPL47 (UniProt Q9HD33)
inactive: [1] 0.042 | [2] -0.108 | [3] -0.131 | [4] 0.087 | [5] -0.01

NPC1L1 (UniProt Q9UHC9)
inactive: [1] 0.183 | [2] 0.063 | [3] 0.024 | [4] 0.007 | [5] 0.047

NELFB isoform 2 (UniProt Q8WX92)
inactive: [1] -0.098 | [2] 0.12 | [3] 0.123 | [4] -0.05 | [5] -0.023

NCL (UniProt P19338)
inactive: [1] 0.158 | [2] -0.365 | [3] -0.299 | [4] 0.227 | [5] 0

NDUFS7 (UniProt O75251)
inactive: [1] 0 | [2] 0.062 | [3] 0.015 | [4] -0.051 | [5] -0.022

MRPS21 (UniProt P82921)
inactive: [1] -0.238 | [2] 0.032 | [3] 0.013 | [4] 0.116 | [5] -0.016

MTMR14 (UniProt Q8NCE2)
inactive: [1] 0.03 | [2] 0.047 | [3] 0.156 | [4] -0.011 | [5] 0.069

MRPL50 (UniProt Q8N5N7)
inactive: [1] 0.11 | [2] 0.01 | [3] -0.079 | [4] -0.022 | [5] -0.05

NSUN2 (UniProt Q08J23)
inactive: [1] -0.019 | [2] 0.023 | [3] 0.003 | [4] 0 | [5] 0.003

MYLK (UniProt Q15746)
Sequence of UniProt Q15746 (Q15746 whole entry, looked up): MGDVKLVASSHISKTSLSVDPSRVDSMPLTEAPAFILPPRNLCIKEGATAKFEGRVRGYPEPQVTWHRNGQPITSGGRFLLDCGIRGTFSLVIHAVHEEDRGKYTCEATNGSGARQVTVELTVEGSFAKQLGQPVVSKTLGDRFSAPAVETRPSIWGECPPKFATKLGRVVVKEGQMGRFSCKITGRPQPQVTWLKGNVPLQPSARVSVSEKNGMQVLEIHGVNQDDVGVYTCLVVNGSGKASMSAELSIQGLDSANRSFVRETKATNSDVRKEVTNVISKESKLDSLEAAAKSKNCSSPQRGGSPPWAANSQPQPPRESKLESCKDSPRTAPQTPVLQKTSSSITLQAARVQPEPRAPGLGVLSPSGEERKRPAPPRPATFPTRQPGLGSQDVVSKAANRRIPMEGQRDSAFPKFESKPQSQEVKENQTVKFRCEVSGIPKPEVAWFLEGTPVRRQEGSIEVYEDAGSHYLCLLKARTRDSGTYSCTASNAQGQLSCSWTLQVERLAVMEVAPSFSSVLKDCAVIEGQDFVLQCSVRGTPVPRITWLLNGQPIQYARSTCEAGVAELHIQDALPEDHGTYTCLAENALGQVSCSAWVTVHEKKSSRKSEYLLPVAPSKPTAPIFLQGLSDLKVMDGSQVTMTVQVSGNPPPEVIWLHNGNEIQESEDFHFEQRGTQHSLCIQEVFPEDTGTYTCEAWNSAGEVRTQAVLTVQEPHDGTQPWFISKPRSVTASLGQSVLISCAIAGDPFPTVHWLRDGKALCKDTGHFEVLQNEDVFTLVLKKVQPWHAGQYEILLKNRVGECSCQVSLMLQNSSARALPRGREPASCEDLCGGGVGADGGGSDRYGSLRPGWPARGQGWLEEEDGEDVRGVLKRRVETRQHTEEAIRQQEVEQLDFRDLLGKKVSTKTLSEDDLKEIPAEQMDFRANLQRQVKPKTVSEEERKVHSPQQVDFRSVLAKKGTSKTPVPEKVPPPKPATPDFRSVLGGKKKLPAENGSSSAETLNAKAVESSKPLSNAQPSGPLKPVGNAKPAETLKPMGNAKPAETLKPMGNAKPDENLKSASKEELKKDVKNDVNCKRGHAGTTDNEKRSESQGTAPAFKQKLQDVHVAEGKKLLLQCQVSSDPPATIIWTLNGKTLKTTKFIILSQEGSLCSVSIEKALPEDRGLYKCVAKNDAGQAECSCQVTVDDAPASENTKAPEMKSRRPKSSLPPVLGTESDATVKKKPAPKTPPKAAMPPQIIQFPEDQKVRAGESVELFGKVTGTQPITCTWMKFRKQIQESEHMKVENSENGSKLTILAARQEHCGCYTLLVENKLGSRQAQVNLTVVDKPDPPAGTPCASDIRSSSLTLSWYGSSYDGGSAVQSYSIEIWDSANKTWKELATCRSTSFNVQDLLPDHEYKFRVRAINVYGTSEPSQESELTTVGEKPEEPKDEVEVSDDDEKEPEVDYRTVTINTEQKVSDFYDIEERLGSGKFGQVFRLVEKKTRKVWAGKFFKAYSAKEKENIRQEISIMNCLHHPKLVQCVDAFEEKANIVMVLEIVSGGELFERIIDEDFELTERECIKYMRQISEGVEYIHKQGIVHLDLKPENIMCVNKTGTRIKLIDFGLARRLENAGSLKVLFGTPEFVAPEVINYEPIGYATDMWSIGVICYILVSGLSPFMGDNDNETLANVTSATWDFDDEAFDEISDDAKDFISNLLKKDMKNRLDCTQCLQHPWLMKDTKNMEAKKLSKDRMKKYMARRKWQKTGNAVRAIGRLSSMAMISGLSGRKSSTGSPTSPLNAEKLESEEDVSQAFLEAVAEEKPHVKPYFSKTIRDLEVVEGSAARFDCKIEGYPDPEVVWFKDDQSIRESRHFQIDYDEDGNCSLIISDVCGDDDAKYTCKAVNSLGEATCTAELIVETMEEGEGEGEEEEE
inactive: [1] -0.08 | [2] -0.053 | [3] 0.096 | [4] 0.118 | [5] -0.21

NDUFB8 (UniProt O95169)
inactive: [1] 0.049 | [2] 0.045 | [3] 0.02 | [4] -0.002 | [5] 0.089

NPC1 (UniProt O15118)
inactive: [1] -0.034 | [2] -0.038 | [3] -0.017 | [4] 0.009 | [5] 0.049

NEMP1 (UniProt O14524)
Sequence of UniProt O14524 (O14524 whole entry, looked up): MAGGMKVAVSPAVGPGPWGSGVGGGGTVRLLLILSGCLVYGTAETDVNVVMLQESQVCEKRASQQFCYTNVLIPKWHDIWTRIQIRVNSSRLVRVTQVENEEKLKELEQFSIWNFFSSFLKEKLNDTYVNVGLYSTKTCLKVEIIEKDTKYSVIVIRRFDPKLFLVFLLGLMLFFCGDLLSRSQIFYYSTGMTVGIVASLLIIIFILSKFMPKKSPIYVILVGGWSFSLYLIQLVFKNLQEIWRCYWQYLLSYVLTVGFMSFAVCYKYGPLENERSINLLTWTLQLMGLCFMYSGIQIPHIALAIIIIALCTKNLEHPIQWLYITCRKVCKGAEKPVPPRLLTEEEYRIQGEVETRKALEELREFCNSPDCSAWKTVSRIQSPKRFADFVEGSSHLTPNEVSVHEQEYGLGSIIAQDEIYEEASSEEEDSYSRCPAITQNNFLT
inactive: [1] 0.015 | [2] -0.003 | [3] 0.036 | [4] 0.048 | [5] -0.018

OTUD6B (UniProt Q8N6M0)
inactive: [1] -0.051 | [2] 0.022 | [3] 0.11 | [4] 0.03 | [5] -0.153
